Results: PubChem BioAssay
“And” between values parts separate entries of the source, which are not always exact repeats. Equal values may be shown once. The source made the active and inactive calls.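 How the source made its calls, unless noted: active means thallium flux through the channel raised or lowered by more than 3 SD from vehicle-only wells, actives on both sides; inactive means the rest.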

Columns and labels:
[1] = liver-stage malaria parasite growth inhibition, primary screen, cell-based, HepG2, luciferase luminescence, HepG2 viability (AID 624349; in the data active means parasite load remaining mostly below about 12%, no sharp cut-off; inactive means mostly above about 10%;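 further: 100% = mean of DMSO negative control wells on the same plate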); settings: P. berghei liver stage in HepG2, luciferase luminescence, concentration not given here; parasite load remaining: stronger effect = lower value; viability: measured here: HepG2 viability without parasites
[2] = Cy5 fluorescence interference with SSB-bound oligo, artefact control for HCV NS3 helicase inhibitor project, biochemical, NIH Clinical Collection, E. coli SSB (AID 743268; call rule not given here)
[3] = test system: Hepatitis C virus NS3 helicase; test: HCV NS3 helicase inhibitors, primary screen, biochemical, fluorescence polarization, NIH Clinical Collection (AID 743270; call rule not given here); settings: NS3 helicase binding to Cy5-dT15 DNA, stronger effect = higher value, concentration not given here
[4] = biological target: Single-stranded DNA-binding protein (Escherichia coli (strain K12)) (UniProt P0AGE0); test: E. coli SSB displacement from DNA, counter-screen for HCV NS3 helicase inhibitor project, biochemical, fluorescence polarization, NIH Clinical Collection (AID 743271; in the data active means inhibition above about 28%); settings: stronger effect = higher value, concentration not given here
[5] = fluorescence interference in NS3h assay format, artefact control for HCV NS3 helicase inhibitor project, biochemical, NIH Clinical Collection (AID 743272; call rule not given here;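 further: HCV NS3 helicase with a Cy5 labelled single stranded DNA probe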); settings: fluorescence interference counterscreen, stronger effect = lower value
[6] = modulation of C. elegans fzo-1 (AID 1259413; call rule not given here;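 further: fzo-1 mutant C. elegans worms in liquid wells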); settings: C. elegans fzo-1 modulator screen, mean read-out; stronger effect = higher value
[7] = sensitizers of A549 cells to miR-34 induction, primary screen, imaging, A549 dox-inducible miR-34, nuclei and caspase counts (AID 1347080;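 active means compounds whose cell count with miR-34 switched on is under 0.7 times the count with it off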); settings: A549 miR-34 inducible, Hoechst nuclei count, 48 h
[8] = test system: F380Y; test: modulators of BK channel variants, profiling panel, selectivity assay, cell-based, U2OS BacMam, thallium flux, beta subunits (AID 1259406); settings: at 30 µM;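 further: initial slope of Thallos dye fluorescence rise after thallium is added; log ratio against the mean of 0.3% DMSO vehicle wells on the same plate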
[9] = test system: F380Y/beta1; test: as above; settings: at 30 µM
[10] = test system: F380Y/beta2Delta; test: as above; settings: at 30 µM
[11] = test system: F380Y/beta4; test: as above; settings: at 30 µM
[12] = biological target: Calcium-activated potassium channel subunit alpha-1 (Homo sapiens) + Leucine-rich repeat-containing protein 26 (Homo sapiens) (UniProt Q12791+Q2I0M4); test: as above; settings: F380Y/Slo1WT/gamma1, at 30 µM
[13] = test system: R275C; test: as above; settings: at 30 µM
[14] = test system: R275C/beta1; test: as above; settings: at 30 µM
[15] = test system: R275C/beta2Delta; test: as above; settings: at 30 µM
[16] = test system: R275C/beta4; test: as above; settings: at 30 µM
[17] = test system: R275C/Slo1WT/beta2; test: as above; settings: at 30 µM
[18] = survival rescue of mitochondrial mutant cells in low glucose, primary screen, MELAS cybrids, Rieske KO mouse fibroblasts, CellTiter-Glo (AID 1508586;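 active means mean z-score across replicates of 1.96 or higher in either the MELAS or the Rieske mutant cell line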;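 further: z relative to plate mean and SD of compound and empty wells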)
[19] = ovarian cancer cell viability with rucaparib, profiling panel, oncology-focused library, rucaparib conditional (AID 1508598;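 active means normalized viability below 100% at a tested concentration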); settings: patient-derived ovarian cancer cells, CellTiter-Glo viability, 144 h, stronger effect = lower value
[20] = stronger effect = lower value, cell number ratio, induced over uninduced
[21] = measured here: relative caspase fold change +Dox/-Dox
[22] = measured here: total cells with miR-34 induction, stronger effect = lower value
[23] = measured here: total cells without miR-34 induction
[24] = MELAS cybrid survival, CellTiter-Glo 48 h, stronger effect = higher value
[25] = Rieske KO mouse fibroblast survival, CellTiter-Glo 72 h

Calcium-activated potassium channel subunit alpha-1 (Homo sapiens) + Leucine-rich repeat-containing protein 26 (Homo sapiens), sequence (Q2I0M4 whole entry, looked up, one chain of several): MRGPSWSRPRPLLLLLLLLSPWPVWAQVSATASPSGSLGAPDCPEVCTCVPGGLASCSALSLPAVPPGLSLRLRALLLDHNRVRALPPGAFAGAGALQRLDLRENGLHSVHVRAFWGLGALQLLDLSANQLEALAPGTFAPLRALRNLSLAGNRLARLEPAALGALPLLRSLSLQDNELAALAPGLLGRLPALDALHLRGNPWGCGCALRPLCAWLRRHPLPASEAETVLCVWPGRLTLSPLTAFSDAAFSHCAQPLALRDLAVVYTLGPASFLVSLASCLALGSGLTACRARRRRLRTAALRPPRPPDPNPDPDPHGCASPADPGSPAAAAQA

CC1c2cccc(O)c2C(O)=C2C(=O)C3(O)C(O)=C(C(N)=O)C(=O)C(N(C)C)C3C(O)C21 (configuration not stated)
active: log fold change Tl+ flux [9] -0.12
2010: cell count [7, 23]
2090: cell count [7, 22]
132%: viability [1]
1.1: fold change [7, 21]
inactive: parasite load remaining [1] 45.4% | fluorescence ratio [2] 1.05 | inhibition [3] -13.2% | inhibition [4] -2.76% | fluorescence ratio [5] 1 | mean signal [6] 241 | fold change [7, 20] 1.04 | log fold change Tl+ flux [8] 0.0135 | log fold change Tl+ flux [10] -0.0466 | log fold change Tl+ flux [11] -0.028 | log fold change Tl+ flux [12] -0.0167 | log fold change Tl+ flux [13] -0.0534 | log fold change Tl+ flux [14] -0.0443 | log fold change Tl+ flux [15] -0.0148 | log fold change Tl+ flux [16] -0.108 | log fold change Tl+ flux [17] -0.0846

CCCCc1nc(Cl)c(CO)n1Cc1ccc(-c2ccccc2-c2nnn[nH]2)cc1
76.8% and 103%: viability [1]
-1.13: z-score [18, 25]
9420 and 8200: cell count [7, 22]
10300 and 10400: cell count [7, 23]
2.6 and 1.84: fold change [7, 21]
inactive: parasite load remaining [1] 81.8% and 40.5% | fluorescence ratio [2] 1.01 | inhibition [3] -1.19% | inhibition [4] 2.21% | fluorescence ratio [5] 0.93 | mean signal [6] 250 | fold change [7, 20] 0.917 and 0.788 | z-score [18, 24] -0.447 | log fold change Tl+ flux [8] -0.0174 | log fold change Tl+ flux [9] 0.0224 | log fold change Tl+ flux [10] -0.000818 | log fold change Tl+ flux [11] 0.0154 | log fold change Tl+ flux [12] 0.0245 | log fold change Tl+ flux [13] -0.0209 | log fold change Tl+ flux [14] 0.00988 | log fold change Tl+ flux [15] 0.0215 | log fold change Tl+ flux [16] 0.039 | log fold change Tl+ flux [17] -0.0136

Nc1nc(Cl)nc2c1ncn2[C@H]1C[C@H](O)[C@@H](CO)O1
active: viability ([19]; at 0.00488 µM, OCI-C5x cells, with rucaparib 10 µM, 100% = cells with rucaparib alone) 96% | viability ([19]; at 0.0195 µM, OCI-P5x cells, without rucaparib) 91.4% | viability ([19]; at 0.0781 µM, OCI-P5x cells, without rucaparib) 76.7% | viability ([19]; at 0.313 µM, OCI-C5x cells, without rucaparib) 95.6% | viability ([19]; at 0.313 µM, OCI-P5x cells, with rucaparib 20 µM, 100% = cells with rucaparib alone) 88.9% | viability ([19]; at 0.313 µM, OCI-P5x cells, without rucaparib) 50.8% | viability ([19]; at 1.25 µM, OCI-C5x cells, with rucaparib 10 µM, 100% = cells with rucaparib alone) 95.8% | viability ([19]; at 1.25 µM, OCI-C5x cells, without rucaparib) 94.4% | viability ([19]; at 1.25 µM, OCI-P5x cells, with rucaparib 20 µM, 100% = cells with rucaparib alone) 50.8% | viability ([19]; at 1.25 µM, OCI-P5x cells, without rucaparib) 37% | viability ([19]; at 5 µM, OCI-C5x cells, with rucaparib 10 µM, 100% = cells with rucaparib alone) 72.5% | viability ([19]; at 5 µM, OCI-C5x cells, without rucaparib) 54.1% | viability ([19]; at 5 µM, OCI-P5x cells, with rucaparib 20 µM, 100% = cells with rucaparib alone) 35.7% | viability ([19]; at 5 µM, OCI-P5x cells, without rucaparib) 18.1%
71.4%: viability [1]
1.38: z-score [18, 24]
inactive: parasite load remaining [1] 10.3% | fluorescence ratio [2] 1.02 | inhibition [3] -1.09% | inhibition [4] -3.54% | fluorescence ratio [5] 0.99 | mean signal [6] 237 | viability ([19]; at 0.000305 µM, OCI-C5x cells, with rucaparib 10 µM, 100% = cells with rucaparib alone) 104% | viability ([19]; at 0.000305 µM, OCI-C5x cells, without rucaparib) 113% | viability ([19]; at 0.000305 µM, OCI-P5x cells, with rucaparib 20 µM, 100% = cells with rucaparib alone) 106% | viability ([19]; at 0.000305 µM, OCI-P5x cells, without rucaparib) 108% | viability ([19]; at 0.00122 µM, OCI-C5x cells, with rucaparib 10 µM, 100% = cells with rucaparib alone) 101% | viability ([19]; at 0.00122 µM, OCI-C5x cells, without rucaparib) 115% | viability ([19]; at 0.00122 µM, OCI-P5x cells, with rucaparib 20 µM, 100% = cells with rucaparib alone) 108% | viability ([19]; at 0.00122 µM, OCI-P5x cells, without rucaparib) 110% | viability ([19]; at 0.00488 µM, OCI-C5x cells, without rucaparib) 113% | viability ([19]; at 0.00488 µM, OCI-P5x cells, with rucaparib 20 µM, 100% = cells with rucaparib alone) 106% | viability ([19]; at 0.00488 µM, OCI-P5x cells, without rucaparib) 106% | viability ([19]; at 0.0195 µM, OCI-C5x cells, with rucaparib 10 µM, 100% = cells with rucaparib alone) 111% | viability ([19]; at 0.0195 µM, OCI-C5x cells, without rucaparib) 111% | viability ([19]; at 0.0195 µM, OCI-P5x cells, with rucaparib 20 µM, 100% = cells with rucaparib alone) 108% | viability ([19]; at 0.0781 µM, OCI-C5x cells, with rucaparib 10 µM, 100% = cells with rucaparib alone) 105% | viability ([19]; at 0.0781 µM, OCI-C5x cells, without rucaparib) 109% | viability ([19]; at 0.0781 µM, OCI-P5x cells, with rucaparib 20 µM, 100% = cells with rucaparib alone) 107% | viability ([19]; at 0.313 µM, OCI-C5x cells, with rucaparib 10 µM, 100% = cells with rucaparib alone) 112% | log fold change Tl+ flux [8] -0.0268 | log fold change Tl+ flux [9] -0.0427 | log fold change Tl+ flux [10] -0.00452 | log fold change Tl+ flux [11] -0.0201 | log fold change Tl+ flux [12] -0.0394 | log fold change Tl+ flux [13] 0.0195 | log fold change Tl+ flux [14] 0.022 | log fold change Tl+ flux [15] 0.0372 | log fold change Tl+ flux [16] 0.000993 | log fold change Tl+ flux [17] 0.0197
3.04: z-score [18, 25]

CCC(CO)NCCNC(CC)CO (configuration not stated)
129%: viability [1]
inactive: parasite load remaining [1] 78.1% | fluorescence ratio [2] 1.1 | inhibition [3] -5.91% | inhibition [4] -2% | fluorescence ratio [5] 1.03 | mean signal [6] 252 | fold change [7, 20] 0.98 and 0.902 | z-score [18, 24] -0.216 | log fold change Tl+ flux [8] -0.0102 | log fold change Tl+ flux [9] -0.0572 | log fold change Tl+ flux [10] 0.024 | log fold change Tl+ flux [11] -0.00313 | log fold change Tl+ flux [12] -0.00134 | log fold change Tl+ flux [13] 0.00482 | log fold change Tl+ flux [14] -0.0497 | log fold change Tl+ flux [15] 0.000295 | log fold change Tl+ flux [16] -0.0366 | log fold change Tl+ flux [17] 0.0123
-0.177: z-score [18, 25]
10600 and 8610: cell count [7, 23]
1.98 and 0.647: fold change [7, 21]
10400 and 7770: cell count [7, 22]

O=C(O)C[C@H](O)C[C@H](O)/C=C/c1c(C2CC2)nc2ccccc2c1-c1ccc(F)cc1
1740: cell count [7, 22]
inactive: parasite load remaining [1] 177% | fluorescence ratio [2] 0.98 | inhibition [3] -2.84% | inhibition [4] -1.18% | fluorescence ratio [5] 0.96 | mean signal [6] 212 | fold change [7, 20] 1.25 | log fold change Tl+ flux [8] -0.03 | log fold change Tl+ flux [10] 0.0555 | log fold change Tl+ flux [11] 0.0888 | log fold change Tl+ flux [13] 0.0026
1390: cell count [7, 23]
60.8%: viability [1]
active: log fold change Tl+ flux [9] 0.292 | log fold change Tl+ flux [12] 0.113 | log fold change Tl+ flux [14] 0.226 | log fold change Tl+ flux [15] 0.114 | log fold change Tl+ flux [16] 0.107 | log fold change Tl+ flux [17] 0.12
0.319: fold change [7, 21]

COC(=O)Nc1nc2ccc(C(=O)c3ccc(F)cc3)cc2[nH]1
1490 and 1950: cell count [7, 23]
85.5% and 74.5%: viability [1]
1.31 and 0.65: fold change [7, 21]
inactive: parasite load remaining [1] 68.5% and 34.2% | fluorescence ratio [2] 1.06 | inhibition [3] -1.19% | inhibition [4] -0.87% | fluorescence ratio [5] 0.95 | mean signal [6] 249 | fold change [7, 20] 1.22 and 1.03 | z-score [18, 24] -2.49 and -1.97 | log fold change Tl+ flux [8] -0.0412 | log fold change Tl+ flux [9] 0.0196 | log fold change Tl+ flux [10] -0.0407 | log fold change Tl+ flux [11] -0.0852 | log fold change Tl+ flux [12] 0.00265 | log fold change Tl+ flux [13] -0.0283 | log fold change Tl+ flux [14] -0.0436 | log fold change Tl+ flux [15] -0.052 | log fold change Tl+ flux [16] 0.0237 | log fold change Tl+ flux [17] 0.00461
1820 and 2010: cell count [7, 22]
1.69 and 0.533: z-score [18, 25]
